What follows are targets tested with C#CCNC(=O)CCSSCCC(=O)NCCc1ccc(C=O)c(C=O)c1 (assay: lysine labeling ratio R10:1 (500 µM / 50 µM probe), SILAC-ABPP in living cells; higher = lower intrinsic lysine reactivity toward the probe, active = 2 or less). Details: HeLa; probe concentrations 500 vs 50 µM.
Method in brief: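 Living SILAC light and heavy HeLa cells in PBS at room temperature were treated with an alkyne-tagged, disulfide-linked lysine probe at 50 µM or 500 µM, with forward and reverse label swaps. The mixed lysates were clicked to biotin-azide, digested with trypsin, captured on neutravidin, released with DTT, alkylated and run by LC-MS/MS on a TIMS-TOF Pro. R for each lysine is the filtered median high-probe/low-probe MS1 peptide ratio, taken again as the median over forward and reverse replicates. Any value above 20 is set to 20.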

Sequence of UniProt P35579 (P35579 whole entry): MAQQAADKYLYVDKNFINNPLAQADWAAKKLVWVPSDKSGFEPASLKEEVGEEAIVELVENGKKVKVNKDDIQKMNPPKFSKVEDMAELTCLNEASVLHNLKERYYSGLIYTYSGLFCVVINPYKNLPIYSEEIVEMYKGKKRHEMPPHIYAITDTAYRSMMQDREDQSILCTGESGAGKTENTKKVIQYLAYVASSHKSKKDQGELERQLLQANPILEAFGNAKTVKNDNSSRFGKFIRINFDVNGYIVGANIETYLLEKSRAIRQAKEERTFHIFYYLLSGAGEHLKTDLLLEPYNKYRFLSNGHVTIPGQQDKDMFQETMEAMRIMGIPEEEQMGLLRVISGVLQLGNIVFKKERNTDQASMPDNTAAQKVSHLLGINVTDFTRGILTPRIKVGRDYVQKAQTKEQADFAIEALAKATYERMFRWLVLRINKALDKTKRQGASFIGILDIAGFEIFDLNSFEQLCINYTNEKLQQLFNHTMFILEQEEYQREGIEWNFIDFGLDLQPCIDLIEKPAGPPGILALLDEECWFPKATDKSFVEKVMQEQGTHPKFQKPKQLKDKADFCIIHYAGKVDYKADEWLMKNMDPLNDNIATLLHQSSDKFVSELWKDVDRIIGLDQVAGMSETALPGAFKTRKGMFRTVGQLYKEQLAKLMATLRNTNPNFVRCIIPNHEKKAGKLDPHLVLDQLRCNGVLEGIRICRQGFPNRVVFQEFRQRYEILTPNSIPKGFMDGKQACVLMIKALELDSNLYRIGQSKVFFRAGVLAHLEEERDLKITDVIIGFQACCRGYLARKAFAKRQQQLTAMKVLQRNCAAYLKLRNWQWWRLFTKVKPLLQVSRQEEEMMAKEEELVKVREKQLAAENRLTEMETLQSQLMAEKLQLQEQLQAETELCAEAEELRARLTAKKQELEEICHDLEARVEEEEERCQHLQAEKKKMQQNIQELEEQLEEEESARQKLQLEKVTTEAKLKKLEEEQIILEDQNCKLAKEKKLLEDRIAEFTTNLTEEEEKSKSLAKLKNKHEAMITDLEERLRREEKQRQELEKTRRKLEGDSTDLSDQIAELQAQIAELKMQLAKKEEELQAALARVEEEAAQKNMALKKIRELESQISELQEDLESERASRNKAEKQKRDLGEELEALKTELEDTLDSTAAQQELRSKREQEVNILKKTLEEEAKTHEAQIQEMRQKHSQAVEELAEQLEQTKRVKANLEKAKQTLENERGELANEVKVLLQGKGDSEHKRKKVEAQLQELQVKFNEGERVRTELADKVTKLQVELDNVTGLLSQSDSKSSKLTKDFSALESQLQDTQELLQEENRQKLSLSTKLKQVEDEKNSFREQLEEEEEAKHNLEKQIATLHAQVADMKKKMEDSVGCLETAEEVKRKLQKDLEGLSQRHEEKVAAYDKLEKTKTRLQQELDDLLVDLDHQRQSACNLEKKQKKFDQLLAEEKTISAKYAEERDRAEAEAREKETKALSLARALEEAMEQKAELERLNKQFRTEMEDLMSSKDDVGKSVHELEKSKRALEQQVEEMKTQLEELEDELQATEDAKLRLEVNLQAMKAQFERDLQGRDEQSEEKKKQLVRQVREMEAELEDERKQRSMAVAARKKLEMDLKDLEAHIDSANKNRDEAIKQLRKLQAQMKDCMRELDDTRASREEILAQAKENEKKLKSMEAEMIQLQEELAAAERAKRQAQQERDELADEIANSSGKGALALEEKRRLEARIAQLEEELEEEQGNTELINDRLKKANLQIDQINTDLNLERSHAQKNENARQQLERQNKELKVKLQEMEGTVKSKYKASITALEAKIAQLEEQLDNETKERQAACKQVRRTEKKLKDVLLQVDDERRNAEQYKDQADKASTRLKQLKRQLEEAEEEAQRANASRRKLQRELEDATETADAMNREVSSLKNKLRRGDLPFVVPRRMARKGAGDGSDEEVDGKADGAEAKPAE
Sequence of UniProt P21333 (P21333 whole entry): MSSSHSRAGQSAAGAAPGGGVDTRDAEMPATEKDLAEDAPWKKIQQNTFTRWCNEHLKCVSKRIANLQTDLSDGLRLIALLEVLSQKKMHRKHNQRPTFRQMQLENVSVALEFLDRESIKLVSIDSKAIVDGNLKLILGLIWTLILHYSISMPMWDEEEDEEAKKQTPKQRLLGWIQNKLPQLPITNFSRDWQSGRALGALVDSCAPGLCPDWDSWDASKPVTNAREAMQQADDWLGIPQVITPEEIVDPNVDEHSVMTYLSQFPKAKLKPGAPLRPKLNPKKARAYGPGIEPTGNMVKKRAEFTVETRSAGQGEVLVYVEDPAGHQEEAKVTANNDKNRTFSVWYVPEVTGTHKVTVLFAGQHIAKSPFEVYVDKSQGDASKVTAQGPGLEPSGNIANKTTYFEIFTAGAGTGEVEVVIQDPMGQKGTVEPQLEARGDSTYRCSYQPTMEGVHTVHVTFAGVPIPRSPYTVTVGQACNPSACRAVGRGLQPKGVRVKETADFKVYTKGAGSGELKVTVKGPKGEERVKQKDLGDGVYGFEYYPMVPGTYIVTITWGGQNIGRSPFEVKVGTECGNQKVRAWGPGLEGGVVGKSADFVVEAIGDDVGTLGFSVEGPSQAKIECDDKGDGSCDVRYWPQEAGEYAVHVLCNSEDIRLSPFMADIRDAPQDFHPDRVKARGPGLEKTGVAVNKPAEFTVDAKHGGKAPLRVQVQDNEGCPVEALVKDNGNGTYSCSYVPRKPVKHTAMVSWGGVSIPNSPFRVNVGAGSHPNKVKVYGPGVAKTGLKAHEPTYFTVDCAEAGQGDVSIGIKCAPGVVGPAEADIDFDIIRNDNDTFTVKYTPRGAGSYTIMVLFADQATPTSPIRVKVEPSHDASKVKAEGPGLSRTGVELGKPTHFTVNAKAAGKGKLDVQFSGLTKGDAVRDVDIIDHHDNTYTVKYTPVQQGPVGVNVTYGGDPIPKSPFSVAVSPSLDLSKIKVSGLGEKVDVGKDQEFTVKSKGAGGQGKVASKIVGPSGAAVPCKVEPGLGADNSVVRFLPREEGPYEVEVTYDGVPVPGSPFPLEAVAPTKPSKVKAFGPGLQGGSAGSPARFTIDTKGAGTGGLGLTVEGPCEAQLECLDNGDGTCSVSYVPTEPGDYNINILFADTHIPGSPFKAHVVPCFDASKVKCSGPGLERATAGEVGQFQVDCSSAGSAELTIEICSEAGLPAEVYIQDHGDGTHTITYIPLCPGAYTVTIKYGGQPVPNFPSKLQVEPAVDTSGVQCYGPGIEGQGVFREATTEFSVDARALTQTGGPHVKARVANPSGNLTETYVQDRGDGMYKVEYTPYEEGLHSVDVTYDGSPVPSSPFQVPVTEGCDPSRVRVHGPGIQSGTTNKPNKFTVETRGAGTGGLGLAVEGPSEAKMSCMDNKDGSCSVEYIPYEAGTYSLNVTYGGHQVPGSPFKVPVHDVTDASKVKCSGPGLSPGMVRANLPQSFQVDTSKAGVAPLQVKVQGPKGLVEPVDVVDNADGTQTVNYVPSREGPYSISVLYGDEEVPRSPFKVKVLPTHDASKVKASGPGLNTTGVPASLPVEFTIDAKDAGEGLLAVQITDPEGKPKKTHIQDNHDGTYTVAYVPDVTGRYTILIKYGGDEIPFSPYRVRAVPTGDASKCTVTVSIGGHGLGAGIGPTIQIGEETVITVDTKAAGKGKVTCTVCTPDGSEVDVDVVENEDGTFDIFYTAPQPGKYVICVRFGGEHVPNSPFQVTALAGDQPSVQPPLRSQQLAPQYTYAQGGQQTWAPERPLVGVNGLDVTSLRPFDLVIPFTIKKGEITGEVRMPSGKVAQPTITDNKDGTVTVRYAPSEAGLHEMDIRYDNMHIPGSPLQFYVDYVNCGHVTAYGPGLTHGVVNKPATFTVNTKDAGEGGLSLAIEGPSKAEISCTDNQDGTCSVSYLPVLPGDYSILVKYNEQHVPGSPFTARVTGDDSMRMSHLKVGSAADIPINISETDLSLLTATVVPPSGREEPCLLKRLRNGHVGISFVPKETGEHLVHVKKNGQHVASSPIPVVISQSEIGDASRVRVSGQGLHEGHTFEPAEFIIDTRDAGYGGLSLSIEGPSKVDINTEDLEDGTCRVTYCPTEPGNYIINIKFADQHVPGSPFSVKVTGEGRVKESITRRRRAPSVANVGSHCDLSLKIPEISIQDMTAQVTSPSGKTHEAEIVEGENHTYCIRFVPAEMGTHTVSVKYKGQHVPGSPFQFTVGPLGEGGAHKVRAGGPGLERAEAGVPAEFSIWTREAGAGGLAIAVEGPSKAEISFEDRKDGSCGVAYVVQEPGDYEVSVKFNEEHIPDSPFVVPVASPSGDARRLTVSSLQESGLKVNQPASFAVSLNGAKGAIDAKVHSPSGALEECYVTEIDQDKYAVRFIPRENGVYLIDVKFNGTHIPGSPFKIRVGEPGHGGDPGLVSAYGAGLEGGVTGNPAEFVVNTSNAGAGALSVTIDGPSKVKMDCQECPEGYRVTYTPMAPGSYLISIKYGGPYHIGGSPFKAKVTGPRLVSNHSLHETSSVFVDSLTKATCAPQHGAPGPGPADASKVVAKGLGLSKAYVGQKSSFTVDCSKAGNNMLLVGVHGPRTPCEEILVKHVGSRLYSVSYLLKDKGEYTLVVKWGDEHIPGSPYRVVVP
Sequence of UniProt P52803 (P52803 whole entry): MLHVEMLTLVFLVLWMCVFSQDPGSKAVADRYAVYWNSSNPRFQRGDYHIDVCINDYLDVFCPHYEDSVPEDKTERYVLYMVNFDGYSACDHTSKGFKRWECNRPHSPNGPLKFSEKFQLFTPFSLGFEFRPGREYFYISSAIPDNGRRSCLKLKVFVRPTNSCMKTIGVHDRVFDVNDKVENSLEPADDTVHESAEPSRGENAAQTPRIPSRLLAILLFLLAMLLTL
Sequence of UniProt P09497 (P09497 whole entry): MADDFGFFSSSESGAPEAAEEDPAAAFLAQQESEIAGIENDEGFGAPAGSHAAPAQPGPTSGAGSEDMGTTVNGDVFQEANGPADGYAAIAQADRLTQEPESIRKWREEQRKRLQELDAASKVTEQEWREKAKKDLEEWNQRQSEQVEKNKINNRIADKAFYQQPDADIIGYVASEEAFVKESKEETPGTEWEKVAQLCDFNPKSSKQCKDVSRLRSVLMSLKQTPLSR

Target | lysine labeling ratio R10:1
GSN (lysine site: K245) (UniProt P06396) | 4.08 (inactive)
SURF4 (lysine site: K22) (UniProt O15260) | 3.81 (inactive)
L1CAM (lysine site: K568) (UniProt P32004) | 3.06 (inactive)
SPTBN1 (lysine site: K2177) (UniProt Q01082) | 14.1 (inactive)
CLTB (lysine site: K122) (UniProt P09497) | 2.57 (inactive)
UniProt P78333 (lysine site: K385) | 2.8 (inactive)
PVR (lysine site: K90) (UniProt P15151) | 3.33 (inactive)
RUVBL2 (lysine site: K279) (UniProt Q9Y230) | 2.65 (inactive)
NPR3 (lysine site: K456) (UniProt P17342) | 0.78 (active)
CCT2 (lysine site: K441) (UniProt P78371) | 1.98 (active)
UniProt P05787 (lysine site: K198) | 7.97 (inactive)
UniProt P61978 (lysine site: K422) | 4.02 (inactive)
UniProt P52803 (lysine site: K166) | 0.58 (active)
MYH9 (lysine site: K1775) (UniProt P35579) | 3.47 (inactive)
PNN (lysine site: K202) (UniProt Q9H307) | 3 (inactive)
RPL3 (lysine site: K155) (UniProt P39023) | 0.69 (active)
TKT (lysine site: K543) (UniProt P29401) | 9.07 (inactive)
UniProt P63218 (lysine site: K12) | 5.18 (inactive)
DNAJA1 (lysine site: K136) (UniProt P31689) | 1.69 (active)
UniProt Q8WXI7 (lysine site: K12467) | 5.1 (inactive)

Target | lysine labeling ratio R10:1
FLNA (lysine site: K1824) (UniProt P21333) | 5.16 (inactive)
EDIL3 (lysine site: K431) (UniProt O43854) | 1.29 (active)
MYH9 (lysine site: K613) (UniProt P35579) | 1.78 (active)
EWSR1 (lysine site: K644) (UniProt Q01844) | 1.76 (active)
LAMB1 (lysine site: K1370) (UniProt P07942) | 1.61 (active)
FRAS1 (lysine site: K211) (UniProt Q86XX4) | 1.36 (active)
UniProt Q15149 (lysine site: K2339) | 4.2 (inactive)
UniProt P52803 (lysine site: K180) | 6.21 (inactive)
FLNA (lysine site: K2473) (UniProt P21333) | 3.58 (inactive)
TFRC (lysine site: K693) (UniProt P02786) | 5.63 (inactive)
UniProt P21589 (lysine site: K471) | 1.6 (active)
UniProt P60842 (lysine site: K309) | 1.73 (active)
KIRREL (lysine site: K67) (UniProt Q96J84) | 0.92 (active)
RPS19 (lysine site: K43) (UniProt P39019) | 0.56 (active)
ATP1B1 (lysine site: K113) (UniProt P05026) | 1.86 (active)
SLC4A2 (lysine site: K893) (UniProt P04920) | 3.14 (inactive)
MYH9 (lysine site: K835) (UniProt P35579) | 8.12 (inactive)
NUMA1 (lysine site: K573) (UniProt Q14980) | 1.46 (active)
UniProt O60245 (lysine site: K810) | 0.802 (active)
UniProt O60245 (lysine site: K484) | 1.3 (active)
